# Most compounds without a hit are left out; they make up all but 3% or so of the library.
# MITF act = activators of MITF-driven TRPM1 promoter reporter, primary screen, cell-based, SK-MEL-5, luciferase, single point; SK-MEL-5 TRPM1-promoter luciferase, 24 h; % of positive control, neutral wells = 0; activation, % at 12.5 µM; hit rate 0.75% among 300,000;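 active = mean activation of at least 80% with every replicate also reaching 80%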;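 also: 0% = neutral control wells and 100% = parthenolide positive control wells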
# Wnt act = Wnt/beta-catenin pathway activators, primary screen, cell-based, plate reader, single point | Wnt/beta-catenin reporter cell assay, activator | activation, % at 9.35 µM | hit rate 1.2% among 300,000; in the data active = activation above about 30%, passing the limit was not always enough;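 also: 0% = neutral control wells and 100% = positive control wells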
# esBAF inh = Bmi1 luciferase reporter increase in mESCs, primary screen, esBAF inhibitor project, mouse ES cells, Bmi1 luciferase knock-in, single point; 24 h; 100% = twice the neutral-well signal; reporter increase, % at 12.5 µM; hit rate 2% among 350,000; AID 602393, 2012; in the data active = activation above about 40%;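 also: 0% = median of the plate's neutral control wells and 100% = double that signal; a rise in the Bmi1 reporter signal indicates esBAF inhibition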
# C2C12 statin = suppressors of statin myotoxicity in C2C12 myotubes, primary screen, cell-based, single point, plate reader | rescue of ATP level, % at 7.49 µM | AID 602340, 2012 | hit rate 0.78% among 330,000 | C2C12 myotubes + simvastatin, ATP luminescence, 48 h; scaled: DMSO 0, geranylgeraniol control 100;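 active = mean ATP rescue above about 67%, or every replicate alone reaching that limit, limit read from the data, passing the limit was not always enough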;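 also: myotubes were challenged with 10 µM simvastatin during compound exposure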
# Starred values were filed as active, the others as inactive; u = inconclusive; x = not tested or not shown; ! = not active in a repeat.
SMILES,MITF act,Wnt act,esBAF inh,C2C12 statin
COc1ccc2cc(C(=O)Nc3ccccc3)sc(=O)c2c1OC,56,6,u,-2
N#Cc1nc(COc2ccccc2)oc1N1CCOCC1,20,-2,8,106*
COCC(=O)N1CC[C@@H]2[C@H]1c1cc(C#Cc3ccccc3)ccc1N[C@@H]2CO,x,x,12,-2
CCOc1ccc(C2C=C(c3ccccc3)Nc3nnnn32)cc1 (stereo unspecified),x,43*,51*,-4
CCCOc1ccc(C(O)(CCN2CCCCC2)c2ccccc2OC)cc1 (stereo unspecified),4,-4,-11,87*
Cc1ccc(C)c(OCC(=O)Nc2cccc(C(=O)O)c2)c1C,x,37*,u,-59
CCc1nonc1NC(=O)c1oc2cc(C)c(C)cc2c1C,86*,25,13,4
COc1cc2ccccc2cc1C(=O)Nc1ccc(Cc2ccncc2)cc1,0,x,-4,-31
CO[C@H]1CC[C@H]2CCOc3c(C#N)cccc3C(=O)N(C)[C@H](C)C(=O)N(C)C[C@@H]1O2,x,x,-9,6
Cc1ccc(C)c(NC(=O)c2ccccc2NC(=O)C2CCCO2)c1 (stereo unspecified),-2,60*,x,x
C#CCNC(=O)/C=C/c1ccc(C)cc1,91*,27,32,4
O=C(Cn1cnc2c(oc3ccccc32)c1=O)c1ccccc1,x,49*,70*,0
Cc1ccc(CSc2nnc3nc(C)cc(C)n23)cc1,10,x,1,139*
C[C@@H]1CN([C@H](C)CO)C(=O)c2cc(-c3ccccc3F)cnc2O[C@@H]1CN(C)C(=O)C1CCC1,x,x,2,25
Cc1nc2nc(-c3cccs3)[nH]c2cc1Br,x,66*,27,9
COc1ccccc1NC(=O)N[C@@H]1CC[C@@H](CC(=O)N2CCC(Cc3ccccc3)CC2)O[C@H]1CO,x,x,-13,-5
CC(C)NC(=O)N(C)C[C@H]1Oc2ccc(NC(=O)Nc3ccc4c(c3)OCO4)cc2CC(=O)N([C@H](C)CO)C[C@@H]1C,x,x,-1,5
O=C(Cc1ccccc1F)Nc1ccc(SC(F)F)cc1,103*,23,x,x
COc1ccc(-c2csc3ncnc(N4CCN(S(=O)(=O)c5cccc(Br)c5)CC4)c23)cc1,-14,-8,5,77*
CCc1ccc(NC(=O)N2CCC(c3ccccc3)C2)cc1 (stereo unspecified),56,1,x,x
Clc1cccc(-c2cc3nc4c(c(N5CCOCC5)n3n2)CCCC4)c1,u,x,u,-10
C=CCc1ccc(OC(=O)NC2CCCCC2)c(OC)c1,58,13,51*,1
COc1ccc(-c2nnc(-c3ccc(F)cc3)o2)cc1,78,36*,13,0
O=C(C[C@@H]1CC[C@H]2[C@@H](COC[C@H](O)CN2Cc2cc(F)ccc2F)O1)NCc1ccccc1,x,x,0,-11
CCCNC(=O)C[C@H]1CC[C@H]2[C@@H](COc3ccc(NC(=O)c4ccc(OC)cc4)cc3C(=O)N2C)O1,x,x,1,8
SMILES,MITF act,Wnt act,esBAF inh,C2C12 statin
CCCNC(=O)c1oc2ccc3c(c2c1C)C(O)CC(C)(C)O3 (stereo unspecified),29,0,16,-1
COc1cc(OC)cc(C(=O)OCC(=O)NCc2ccco2)c1,-4,47*,-4,10
C/C(N)=C(/C#N)C(=O)CSc1nnc(-c2ccc(OC(F)F)cc2)o1,73,16,65*!,6
CC(C)NC(=O)N(C)C[C@H]1Oc2ncc(C#Cc3ccncc3)cc2C(=O)N([C@H](C)CO)C[C@H]1C,x,x,0,-2
Cn1ccnc1SCC(=O)c1ccc(OC(F)F)cc1,64,12,37,-9
CNC[C@@H]1Oc2ccc(NS(=O)(=O)c3cn(C)cn3)cc2C(=O)N([C@H](C)CO)C[C@H]1C,x,x,-1,17
O=C(Nc1ccc2c(c1)OCO2)c1c(F)c(F)c(F)c(F)c1F,6,x,-2,37
C[C@@H]1CN([C@H](C)CO)C(=O)CCCn2cc(nn2)CO[C@@H]1CN(C)Cc1cccnc1,x,x,-1,-10
CC(C)(C)C1CCC(=O)N(CCSc2ccccc2)CC1 (stereo unspecified),96*,47*,62*,7
